High-throughput results: PubChem, National Center for Advancing Translational Sciences (NCATS)
USP1 inh – inhibitors of human USP1/UAF1 deubiquitinase; Potency, µM (doses to about 57.1 µM), inactives show at the top dose activity change, negative = inhibition, most hits filed as inhibitors; 390,000 compounds, 0.23% hits; recombinant USP1/UAF1, Ub-Rhodamine cleavage fluorescence; also: potency is read from the fitted curve at half-maximal effect; % is scaled to controls: 0 for no effect and ±100 for the full control effect; nearly all actives have a fitted effect of over 60% in size
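1 nM enzyme complex + cpd, 15 min RT; start with Ub-Rho 150nM final; kinetic fluorescence ex 480/em 540, 6 reads q60 s. Buffer 50mM HEPES pH 7.8, 0.5mM EDTA, 0.1 mg/ml BSA, 1mM TCEP, 0.01% Tween-20.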
ATXN2 expr inh – inhibitors of ATXN2 expression; HEK-293 ATXN2-luciferase reporter, luminescence, 24 h; Potency, µM (doses to about 57 µM), inactives show top-dose activity change, negative = inhibition, hits mostly inhibitors; 360,000 compounds, 0.72% hits; AID 1745845; also: potency is read from the fitted curve at half-maximal effect; % is scaled to controls: 0 for no effect and ±100 for the full control effect; nearly all actives have a fitted effect of over 55% in size
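qHTS (up to 57 uM final) was run with 24 h compound exposure of reporter cells at 37 °C. Each well was multiplexed: SteadyGlo luminescence measured ATXN2-luciferase expression after a fluorogenic Gly-Phe-AFC viability readout (25 uM final).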
USP2a inh – blocks human ubiquitin-specific protease USP2a; USP2 core, Ub-CHOP2 coupled fluorogenic reporter, 485/531; Potency, µM (doses to about 38.3 µM), for inactives: at the highest dose activity change, negative = inhibition, actives largely listed as inhibitors; 330,000 compounds, 0.01% hits;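 also: potency is read from the fitted curve at half-maximal effect; plate controls were DMSO wells for no effect and full inhibition by NEM control for full effect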
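USP2 core (10nM final) preincubated 30min RT with compound in 20mM Tris-HCl pH 8.0, 2mM CaCl2, 2mM beta-mercaptoethanol, 0.05% CHAPS; 25nM Ub-CHOP2 plus 25nM reporter substrate added, fluorescence (Ex485/Em531) read after 60min.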
S2 tox – viability counter-screen for ATXN expression inhibitors; S2 cells (HEK-293 line with an ATXN2-luciferase reporter) viability, CellTiter-Fluor protease fluorescence, 24 h; Potency, µM (top dose mostly 56.7 µM), actives largely listed as cytotoxic; 400,000 compounds, 0.49% hits; also: potency is read from the fitted curve at half-maximal effect; nearly all actives have a fitted effect of over 40% in size
IL-1B inflam inh – blocks inflammasome-driven IL-1 beta release; 360,000 compounds, 4.7% hits; THP-1 LPS/ATP IL-1B secretion, AlphaLISA, 16 h; hits give low values; AID 743279; activity change, % at 57.5 µM; in the data active = activity change below about -50%; inconclusive = mostly about -30% to -49%; also: % is scaled to controls: 0 for no effect and ±100 for the full control effect
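Secreted IL-1B measured by AlphaLISA bead assay after 16 h compound exposure of THP-1 cells; compounds (final up to 57.5 uM) added 1 h before LPS (250 ng/mL) and ATP (1.25 mM) stimulation; lower signal means less secretion.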
* hit, by the source's call; i = inactive; ? = inconclusive; nt = no result given. Hits are enriched below; roughly 4.8% of the tested compounds scored in any of these assays. Unless noted, calls follow the shape of the dose curve; as a rule, active = well fitted curve in the direction sought with a large enough effect; inconclusive = small, poorly fitted or top-dose-only effect, or another doubt; inactive = no such curve, though single readings can be large; an effect the other way counts as inactive or inconclusive.

SMILES | USP1 inh | ATXN2 expr inh | USP2a inh | S2 tox | IL-1B inflam inh
O=S(=O)(NCC(c1ccco1)N1CCCCC1)c1ccccc1C(F)(F)F (stereo not drawn) | -14% | -16% | -7% | i | 0
Fc1ccc(-n2cc(CNCCc3cccnc3)c(-c3ccccc3Cl)n2)cc1 | ? | -24% | 0% | ? | -76*
CC1CCC(C(C)C)C(OC(=O)Cn2c(-c3ccccc3)[n+](C)c3ccccc32)C1 (stereo not drawn) | -4% | ? | 6% | ? | -103*
COc1ccc(CCNC(=O)c2cc3c(s2)-c2c(C)cccc2OC3)c(OC)c1 | -3% | 2% | nt | i | nt
Cc1ccc(-c2cn(-c3ccc(OC(F)F)cc3)c3[n+]2CCCCC3)cc1 | 8% | ? | -5% | i | -81*
C/C(=N\OCc1cccc(C(=O)O)c1)c1ccc(Cl)cc1 | 3% | 2.8µM* | 0% | i | nt
CCN(CC(=O)Nc1ccc(NC(C)=O)cc1)C(=O)c1ccccc1SCC(=O)N1CCCC1 | -18% | 1% | -6% | i | 0
O=C(CNc1cc(S(=O)(=O)N2CCCC2)ccc1OCC(F)(F)F)Nc1ccc(SC(F)F)cc1 | -23% | ? | -9% | ? | -68*
CCCSc1nc2cc(OC)c(OC)cc2c(=N)n1CCCN1CCOCC1 | -15% | ? | -3% | i | -52*
COC(=O)[C@@]1(C(C)C)N=C(c2cc(OC)c(OC)c(OC)c2)[C@]2(O1)C(=O)N(C)c1ccc(Cl)cc12 | nt | -22% | nt | ? | 11
Cc1ccc2c(c1)[C@H]1[C@H](CO2)[C@H](c2ccccc2)[C@]2(C)C(=O)Nc3ccccc3C(=O)N12 | -17% | ? | 0% | ? | -60*
COc1ccc2c(c1)CCCN2C(N)=O | -10% | 2% | 0% | i | -10
CCN(c1ncnc2c1c(-c1ccccc1)cn2-c1ccccc1)C1CCCCC1 | -9% | nt | nt | nt | nt
CCN1CCN(c2ccc(S(=O)(=O)N3CCCCC3)cc2NC(=O)Cc2c(F)cccc2Cl)CC1 | -13% | -9% | 3% | i | -63*
COc1ccc(CN2CCOc3ccc(C(O)c4cccnc4)cc3C2)c(OC)c1OC (stereo not drawn) | nt | nt | nt | i | nt
CCOC(=O)Cc1ccc(NC(=O)n2ncc3c(C)cccc32)cc1 | -10% | -12% | nt | i | nt
CCN(CC)C(=O)c1[nH]cnc1C(=O)NCc1ccccc1 | 20% | -1% | 0% | i | 19
COc1ccc2[nH]c3c(c2c1)CCN1C(=O)C(CC(=O)NC(C)(C)C)C[C@H](C(=O)N(C(C)C)C(C)C)[C@@]31C (stereo partly drawn) | -17% | -3% | 0% | i | -11
Clc1cccc(N2CCN(CCCN3CCN(c4ccccc4)CC3)CC2)c1 | -10% | ? | nt | ? | -53*
CN(C)S(=O)(=O)c1cc(NC(=O)C2=COCCO2)ccc1Cl | -5% | 5% | -2% | i | 13
CCc1ccc(S(=O)(=O)/N=C2\C=C(NS(=O)(=O)c3ccccc3)C(=O)c3ccccc32)cc1 | 25µM* | -21% | -9% | ? | 59
CC(C)(C)OC(=O)N1CCC(NC(=O)c2nc[nH]c2C(=O)NC2CCN(C(=O)OC(C)(C)C)CC2)CC1 | -7% | -13% | -2% | i | -12
COc1ccc(NC(=O)CCn2c(=S)[nH]c3ccccc3c2=O)cc1Cl | ? | nt | nt | i | 0
O=C(/C=C/c1ccc(N2CCC(c3ccccc3)=N2)cc1)c1ccccc1 | 174% | -16% | 23% | nt | -94*
O=C(CNC(=O)c1ccc2c(=O)n3c(nc2c1)CCC3)Nc1ccc(F)c(F)c1 | -16% | -5% | -1% | i | 0
Oc1ccc(CN2CCCCC2)c2cccnc12 | -11% | 20µM* | 0% | 13µM* | 101
CCS(=O)(=O)c1nc(S(=O)(=O)c2ccc(C)cc2)c(N2CCCC(C)C2)s1 (stereo not drawn) | -12% | -8% | 0% | i | ?
O=C(O)C(c1ccccc1)C(O)C1CCCC1 (stereo not drawn) | -4% | 0% | nt | i | 17
